Values joined by “and” are separate entries in the source; they are usually repeats but may differ in a detail not shown here. Identical values can stand only once. Results filed as inconclusive are left out. Values without a mark were called inactive. Active and inactive are the calls of the source. The call rests on the fitted dose curve; in most records, active means well fitted inhibition curve with a large enough effect; inconclusive means small, poorly fitted or top-dose-only effect; inactive means no such curve, though single readings can be large or run the other way.
molecular target: Cruzipain (Trypanosoma cruzi) (UniProt P25779); test: Confirmation qHTS Assay for Inhibitors of Cruzain; settings: purified cruzain, Z-FR-AMC fluorescence, 0.01% Triton; further: nearly all actives have a fitted effect of over 40% in size;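 on activity change, negative = inhibition: plate controls were uninhibited enzyme control for no effect and buffer wells lacking enzyme for full effect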
Sequence (P25779 123-467 limits assumed): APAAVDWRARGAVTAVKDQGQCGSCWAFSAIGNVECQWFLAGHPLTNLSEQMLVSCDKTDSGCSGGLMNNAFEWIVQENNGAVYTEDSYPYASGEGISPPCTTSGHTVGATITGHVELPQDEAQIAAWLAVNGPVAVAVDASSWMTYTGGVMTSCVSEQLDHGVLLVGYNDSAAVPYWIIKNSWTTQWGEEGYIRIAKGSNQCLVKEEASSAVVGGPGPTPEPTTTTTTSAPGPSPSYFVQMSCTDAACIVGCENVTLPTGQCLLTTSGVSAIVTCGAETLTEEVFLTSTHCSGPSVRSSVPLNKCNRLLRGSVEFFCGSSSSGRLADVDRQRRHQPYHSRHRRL
Outline: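 Purified cruzain, 1.5 nM, pre-incubated 15 min at room temperature with compound in 100 mM sodium acetate pH 5.5, 5 mM DTT, 0.01% Triton X-100. Then 2 uM Z-FR-AMC added; AMC fluorescence (ex 360/em 450 nm) increase over 60 s gave reaction progress.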
Potency means the concentration at half of the fitted maximal effect.

SMILES | activity change, negative = inhibition | Potency
COc1ccccc1-c1nn2c(-c3cc(C)[nH]n3)nnc2s1 | -12.2% | –
CC/C=C1/N=C2C(=O)N(C)C(=O)N=C2N(C)N1 | – | 0.631 µM (active)
Clc1ccc2[nH]c3c(NCCCN4CCOCC4)ncnc3c2c1 | – | 12.6 µM (active)
C=Cn1ccnc1P(=S)(c1ccc2c(c1)c1ccccc1n2CC)c1nccn1C=C | -8.46% | –
Cc1ccc(S(=O)(=O)N[C@@H](Cc2ccccc2)C(=O)CCl)cc1 | – | 14.1 µM (active) and 28.2 µM (active)
Cc1cc(C)cc(OCCCn2c(CCNC(=O)C3CCCCC3)nc3ccccc32)c1 | – | 0.891 µM (active)
O=C(Cn1cc(CNC(=O)c2ccccc2)nn1)Nc1cc(C(F)(F)F)ccc1Cl | 2.48% | –
O=C(CNC(=O)Cc1ccccc1)NCC(=O)OCC(=O)c1cccc2ccccc12 | -13% | –
O=c1c2ccccc2sc2nc(C3CCCCC3)n(Cc3ccco3)c(=O)c12 | – | 25.1 µM (active)
N#Cc1nc(Nc2ccc(Br)cc2)nc(NC2CCCC2)n1 | – | 0.501 µM (active)
NC(N)=NCCC[C@H](NC(=O)CNC(=O)c1ccccc1)C(=O)Nc1cc(C(F)(F)F)ccc1Cl | -8.36% | –
CCN(c1ccccc1)c1nc(N)nc(C#N)n1 | – | 14.1 µM (active)
CCC(c1nnnn1Cc1ccccc1)N(Cc1ccccc1)Cc1cc2cc(C)ccc2[nH]c1=O (centres undefined) | -9.93% | –
CCn1nc(-c2ccccc2C)nc2c(=O)n(C)c(=O)nc1-2 | – | 0.631 µM (active)
COc1ccc(S(=O)(=O)NC2CCN(C#N)CC2)cc1 | -4.94% | –
COc1ccc(NS(=O)(=O)c2cc(NC(=O)/C=C/c3ccccc3OC)ccc2N2CCCCC2)cc1 | 2.33% | –
Cc1ccc2[nH]c(=O)c(CN(CCO)Cc3nnnn3Cc3ccco3)cc2c1 | -3.64% | –
N#Cc1nc(N2CCCCC2)nc(N2CCCCC2)n1 | – | 8.91 µM (active)
O=C(N[C@@H](Cc1ccccc1)C(=O)CCl)OCc1ccccc1 | – | 0.447 µM (active)
Cc1ccccc1OCCCCn1c(CCNC(=O)C2CCCCC2)nc2ccccc21 | – | 0.562 µM (active)

SMILES | activity change, negative = inhibition | Potency
CCn1cnc2c(Nc3cccc(Cl)c3)nc(C#N)nc21 | – | 0.0141 µM (active)
COc1ccc(-c2nn3c(-c4cc(-c5ccccc5)n[nH]4)nnc3s2)cc1 | -14.7% | –
COc1ccc(-c2cc(C#N)nc(N3CCN(C)CC3)n2)cc1 | -11.8% | –
O=C(Nc1ccccc1)c1ccc2nc(-c3ccco3)c(-c3ccco3)nc2c1 | – | 7.94 µM (active)
COc1cc(NC(=O)C(OC(=O)CNC(=O)c2ccccc2)c2ccccc2)c(OC)cc1Cl (centres undefined) | – | 11.2 µM (active)
COc1cccc(OC)c1-c1nn2c(-c3n[nH]c4c3CCC4)nnc2s1 | -13% and -10.1% | –
CN(C)c1ccc(C(=O)NCC(=O)OC(C(=O)Nc2cc(C(F)(F)F)ccc2Cl)c2ccccc2)cc1 (centres undefined) | – | 14.1 µM (active)
CC(C)CC(OC(=O)CNC(=O)c1ccccc1)C(=O)Nc1cc(C(F)(F)F)ccc1Cl (centres undefined) | – | 7.94 µM (active)
CCOc1ccc(-c2cc3nc(C4CCN(C(=O)OC(C)(C)C)CC4)c(C(=O)O)cn3n2)cc1 | -33% | –
O=C(NCc1nnc(-c2cc3ccccc3[nH]2)o1)c1ccccc1 | -2.11% | –
COc1cc(NC(=O)C(OC(=O)CNC(=O)c2ccccc2)c2ccccc2)cc(OC)c1 (centres undefined) | – | 25.1 µM (active)
C=CC(C)(C)c1[nH]c2ccccc2c1C1=C(O)C(=O)C(c2c[nH]c3c(CC=C(C)C)cccc23)=C(O)C1=O | – | 25.1 µM (active)
COc1ccc(OCCCn2c(CCNC(=O)C3CCCCC3)nc3ccccc32)cc1 | – | 1.41 µM (active)
N#Cc1nc(Nc2ccccc2)nc(NC2CCCCC2)n1 | – | 1.41 µM (active)
CCOc1ccc(CN2C(=O)c3ccccc3Sc3ccc(C(=O)NCc4ccc(C)cc4)cc32)cc1 | 0.925% | –
C(/Oc1ccccc1)=C1\Nn2c(nnc2-c2cc(-c3ccccc3)n[nH]2)S1 | -9.74% and -7.34% | –
COc1nc(C#N)nc(N(C)C)n1 | – | 6.31 µM (active) and 7.94 µM (active)
CC1CCN(c2oc(-c3cccc4ccccc34)nc2C#N)CC1 | -40.4% | –
Clc1ccccc1-c1nn2c(-c3cc(-c4ccccc4)n[nH]3)nnc2s1 | -2.56% | –
